# Laboratory results from the supplement of paper PMC6897291.
# Structures can show the parent of a compound that is named as a salt.
# How the values were obtained:
# [1] = test system: RIVA; assay: growth inhibition by drug plus 177Lu-lilotomab satetraxetan (1 - RLU/untreated control) (fraction); higher = stronger inhibition; details: 177Lu-lilotomab satetraxetan 0.5 ug/ml
# Outline: (§1)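 With or without 18 h pretreatment by a radiolabelled anti-CD37 antibody conjugate (~600 MBq/mg; 0.5 µg/ml RIVA, 1 µg/ml U-2932), RIVA and U-2932 cells were washed and plated at 3,000 cells/well. Pre-printed compound doses were 10/100 nM for RIVA and 10/1,000 nM for U-2932. Growth inhibition uses RealTime-Glo RLU relative to the untreated no-drug wells. The calculation is 1 − RLU/mean of 48 such wells per plate, with reads daily from day 3 after 1 h at 37°C.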
# [2] = test system: U-2932; assay: growth inhibition by drug alone (1 - RLU/untreated control) (fraction); higher = stronger inhibition; details: 177Lu-lilotomab satetraxetan 0 ug/ml
# Outline: as §1
# [3] = test system: RIVA; assay: as above; details: 177Lu-lilotomab satetraxetan 0 ug/ml
# Outline: as §1
# [4] = test system: U-2932; assay: growth inhibition by drug plus 177Lu-lilotomab satetraxetan (1 - RLU/untreated control) (fraction); higher = stronger inhibition; details: 177Lu-lilotomab satetraxetan 1 ug/ml
# Outline: as §1
SMILES,"growth inhibition by drug plus 177Lu-lilotomab satetraxetan ([1]; 100 nM, time (day): 5)","growth inhibition by drug plus 177Lu-lilotomab satetraxetan ([1]; 100 nM, time (day): 6)","growth inhibition by drug alone ([2]; 10 nM, time (day): 3)","growth inhibition by drug alone ([2]; 10 nM, time (day): 4)","growth inhibition by drug alone ([2]; 10 nM, time (day): 5)","growth inhibition by drug alone ([2]; 10 nM, time (day): 6)","growth inhibition by drug alone ([2]; 1000 nM, time (day): 3)","growth inhibition by drug alone ([2]; 1000 nM, time (day): 4)","growth inhibition by drug alone ([2]; 1000 nM, time (day): 5)","growth inhibition by drug alone ([2]; 1000 nM, time (day): 6)","growth inhibition by drug alone ([3]; 10 nM, time (day): 3)","growth inhibition by drug alone ([3]; 10 nM, time (day): 4)","growth inhibition by drug alone ([3]; 10 nM, time (day): 5)","growth inhibition by drug alone ([3]; 10 nM, time (day): 6)","growth inhibition by drug alone ([3]; 100 nM, time (day): 3)","growth inhibition by drug alone ([3]; 100 nM, time (day): 4)","growth inhibition by drug alone ([3]; 100 nM, time (day): 5)","growth inhibition by drug alone ([3]; 100 nM, time (day): 6)","growth inhibition by drug plus 177Lu-lilotomab satetraxetan ([4]; 10 nM, time (day): 3)","growth inhibition by drug plus 177Lu-lilotomab satetraxetan ([4]; 10 nM, time (day): 4)","growth inhibition by drug plus 177Lu-lilotomab satetraxetan ([4]; 10 nM, time (day): 5)","growth inhibition by drug plus 177Lu-lilotomab satetraxetan ([4]; 10 nM, time (day): 6)","growth inhibition by drug plus 177Lu-lilotomab satetraxetan ([4]; 1000 nM, time (day): 3)","growth inhibition by drug plus 177Lu-lilotomab satetraxetan ([4]; 1000 nM, time (day): 4)","growth inhibition by drug plus 177Lu-lilotomab satetraxetan ([4]; 1000 nM, time (day): 5)","growth inhibition by drug plus 177Lu-lilotomab satetraxetan ([4]; 1000 nM, time (day): 6)","growth inhibition by drug plus 177Lu-lilotomab satetraxetan ([1]; 10 nM, time (day): 3)","growth inhibition by drug plus 177Lu-lilotomab satetraxetan ([1]; 10 nM, time (day): 4)","growth inhibition by drug plus 177Lu-lilotomab satetraxetan ([1]; 10 nM, time (day): 5)","growth inhibition by drug plus 177Lu-lilotomab satetraxetan ([1]; 10 nM, time (day): 6)","growth inhibition by drug plus 177Lu-lilotomab satetraxetan ([1]; 100 nM, time (day): 3)","growth inhibition by drug plus 177Lu-lilotomab satetraxetan ([1]; 100 nM, time (day): 4)"
CC(=O)c1c(C)c2cnc(Nc3ccc(N4CCNCC4)cn3)nc2n(C2CCCC2)c1=O,0.426,0.392,,,,,,,,,,,,,,,,,,,,,,,,,,,,,,
Cn1cc(C2=C(c3ccc(Cl)cc3Cl)C(=O)NC2=O)c2ccccc21,0.502,0.492,-0.00858,0.00823,0.113,-0.0764,-0.0209,-0.0468,-0.0762,-0.00785,-0.0583,-0.11,-0.108,-0.172,-0.488,-0.393,-0.389,-0.481,-0.0696,0.00483,0.017,-0.0529,0.0138,0.0592,0.059,0.146,0.449,0.533,0.546,0.555,0.465,0.512
CC(C)C[C@H](NC(=O)CNC(=O)c1cc(Cl)ccc1Cl)B1OC(=O)C(CC(=O)O)(CC(=O)O)O1,0.698,0.645,0.0922,0.0916,0.0981,-0.0316,0.985,0.984,0.984,0.984,-0.0185,0.0392,-0.0726,-0.362,0.319,0.4,0.359,0.21,0.0116,0.0804,0.149,0.155,0.984,0.985,0.986,0.988,0.542,0.596,0.606,0.609,0.64,0.701
COc1nc(-c2ccc3c(c2)OCO3)n(-c2ccc(NC(=O)CSc3ccccc3)cc2)n1 [SecinH3],0.437,0.419,-0.0611,-0.0455,-0.0236,0.124,-0.143,-0.0966,-0.134,-0.195,-0.242,-0.224,-0.27,-0.428,-0.311,-0.358,-0.334,-0.394,-0.0793,-0.0496,-0.0101,0.122,-0.197,-0.087,-0.0724,-0.0297,0.275,0.448,0.482,0.494,0.323,0.424
O=c1[nH]nc(Sc2ncc([N+](=O)[O-])s2)n1-c1ccc2c(c1)OCCO2,0.468,0.445,-0.0286,-0.0355,-0.112,-0.247,-0.00347,0.024,-0.0622,-0.12,0.00609,-0.0273,-0.0872,-0.35,-0.0796,-0.0567,-0.0833,-0.162,0.0134,0.0456,0.0435,0.142,0.369,0.406,0.362,0.409,0.41,0.525,0.54,0.553,0.424,0.457
CN(c1ncccc1CNc1nc(Nc2ccc3c(c2)CC(=O)N3)ncc1C(F)(F)F)S(C)(=O)=O,0.566,0.569,0.161,0.0909,0.0358,-0.183,0.299,0.457,0.571,0.694,-0.0233,0.0431,-0.0513,-0.296,-0.0725,0.0108,0.00901,-0.0367,0.066,0.111,0.2,0.224,0.23,0.336,0.426,0.546,0.592,0.636,0.671,0.663,0.458,0.565
Nc1[nH]nc2nnc(-c3c(-c4ccccc4)nn4ccccc34)cc12,0.493,0.495,0.0936,0.109,0.0192,-0.0741,0.0442,0.0356,-0.0414,-0.0395,0.0237,0.104,0.0531,-0.13,-0.0641,0.0167,0.00135,-0.0876,0.135,0.17,0.238,0.275,0.0922,0.143,0.19,0.259,0.592,0.635,0.657,0.652,0.357,0.48
CC[C@H]1OC(=O)[C@H](C)[C@@H](O[C@H]2C[C@@](C)(OC)[C@@H](O)[C@H](C)O2)[C@H](C)[C@@H](O[C@@H]2O[C@H](C)C[C@H](N(C)C)[C@H]2O)[C@](C)(O)C[C@@H](C)CN(C)[C@H](C)[C@@H](O)[C@]1(C)O [Azithromycin (Zithromax)],0.576,0.561,0.204,0.13,0.0304,-0.0338,0.0821,0.11,0.0532,-0.0307,0.16,0.206,0.16,0.0424,0.0514,0.129,0.0797,-0.0131,0.138,0.178,0.198,0.299,0.0676,0.168,0.163,0.224,0.526,0.619,0.633,0.639,0.499,0.586
O=C1c2c(O)ccc(O)c2C(=O)c2c(NCCNCCO)ccc(NCCNCCO)c21 [Mitoxantrone Hydrochloride],0.947,0.962,0.436,0.52,0.635,0.732,0.945,0.971,0.981,0.986,0.293,0.565,0.667,0.759,0.568,0.82,0.873,0.904,0.559,0.694,0.81,0.881,0.971,0.982,0.987,0.99,0.83,0.913,0.95,0.968,0.736,0.92
CC(C)n1nc(-c2ccc3oc(N)nc3c2)c2c(N)ncnc21,0.835,0.833,0.366,0.275,0.188,0.215,0.912,0.912,0.917,0.929,0.258,0.176,0.117,-0.0267,0.716,0.708,0.699,0.63,0.352,0.294,0.31,0.355,0.908,0.905,0.918,0.937,0.595,0.576,0.586,0.587,0.816,0.84
C[C@H](NC(=O)Cc1cc(F)cc(F)c1)C(=O)N[C@H](C(=O)OC(C)(C)C)c1ccccc1,0.437,0.445,-0.0234,-0.0325,-0.047,-0.000319,-0.0711,-0.073,-0.0673,-0.0373,-0.112,-0.175,-0.192,-0.264,-0.299,-0.293,-0.297,-0.351,-0.0297,0.0223,0.0667,0.147,-0.025,0.0181,0.0285,0.158,0.498,0.535,0.549,0.545,0.341,0.426
CC(=O)O[C@]1(C(C)=O)CC[C@H]2[C@@H]3C=C(C)C4=CC(=O)CC[C@]4(C)[C@H]3CC[C@@]21C [Megestrol Acetate],0.525,0.508,0.119,0.0962,0.0591,0.00317,0.0742,0.112,0.0515,-0.0501,-0.0198,-0.0102,-0.107,-0.454,0.0472,0.023,-0.0299,-0.147,0.0333,0.104,0.0868,0.12,0.044,0.137,0.0953,0.163,0.408,0.529,0.546,0.551,0.497,0.522
CCC(=O)N1CCN(c2ccc(-n3c(=O)ccc4cnc5ccc(-c6cnc7ccccc7c6)cc5c43)cc2C(F)(F)F)CC1 [Torin 1],0.565,0.531,0.203,0.128,0.0048,-0.022,0.9,0.883,0.866,0.87,0.0288,0.0386,-0.0391,-0.398,0.409,0.37,0.289,0.104,0.168,0.161,0.208,0.242,0.904,0.878,0.875,0.879,0.556,0.599,0.631,0.621,0.595,0.604
Cc1ccc(-c2cc(C(F)(F)F)nn2-c2ccc(S(N)(=O)=O)cc2)cc1 [Celecoxib],0.453,0.425,-0.0761,-0.0572,-0.00842,0.0336,-0.0323,-0.0104,-0.0383,-0.0538,-0.101,-0.129,-0.153,-0.237,-0.0795,-0.119,-0.157,-0.232,-0.0503,-0.0256,0.0111,0.161,-0.109,-0.0274,0.00456,0.0432,0.337,0.477,0.505,0.512,0.373,0.448
